High-throughput results as filed in PubChem BioAssay.
S2 tox – cell viability loss in ATXN counter-screen. S2 cells (HEK-293 line with an ATXN2-luciferase reporter) viability, CellTiter-Fluor protease fluorescence, 24 h. 0.49% of 400,000 active. Potency, µM (series often up to 56.7 µM), actives largely listed as cytotoxic; also: nearly all actives have a fitted effect of over 40% in size
HepG2 tox – kills HepG2 cells in TGF-b inhibitor counter-screen; 0.76% of 410,000 active; Potency, µM (titrated, usually from 46.1 µM), for the others: top-dose activity change, negative = cytotoxicity, usual class: cytotoxic; HepG2 CAGA-GFP viability, ATP luminescence, 18 h
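CellTiter-Glo luminescence gave cytotoxicity after 18 hours at 37 degrees C. The cells were HepG2 CAGA-GFP in 1% FBS DMEM, stimulated with 500 pg/mL TGF-beta after compound addition. %Activity was normalised to no-cell wells (complete cell-killing) and DMSO (no toxicity), and curves were fitted and classified.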
TGFb SMAD3 inh – blocks TGF-b signaling | HepG2 CAGA-GFP TGF-b/SMAD3 reporter, GFP fluorescence, 18 h; TGF-beta stimulated, 500 pg/mL final | Potency, µM (doses to about 46.1 µM), for inactives: at the highest dose activity, negative = inhibition, hits mostly inhibitors | 1.2% of 410,000 active | AID 588855; also: % is scaled to controls: 0 for no effect and ±100 for the full control effect; nearly all actives have a fitted effect of over 65% in size
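Inhibition was scored as loss of TGF-beta-induced (500 pg/mL final, 18 hours, 37 degrees C) GFP in HEPG2 cells carrying a CAGA-GFP reporter, in DMEM with 1% FBS. Well GFP was summed per cell; Activity was normalised to unstimulated and stimulated DMSO wells, then concentration-response fitting.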
TDP1 cell CPT – growth inhibition of DT40 Tdp1-/-;hTDP1 cells with camptothecin (screen for TDP1 inhibitors); 12% of 420,000 active; Potency, µM (highest dose often 46.2 µM), for inactives: at the top dose activity change, negative = growth inhibition, hits mostly inhibitors; chicken DT40 Tdp1-/-;hTDP1 cells + 20 nM CPT, ATP luminescence, 48 h; also: % is scaled to controls: 0 for no effect and ±100 for the full control effect; nearly all actives have a fitted effect of over 55% in size
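Chicken DT40 Tdp1-/- cells complemented with human TDP1, 400 cells/well, exposed to compounds plus 20 nM camptothecin for at least 48 h at 37 C; viability read as ATP content by CellTiter-Glo luminescence.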
ATXN2 expr inh – reduces ATXN2 reporter expression in HEK-293 cells; 0.72% of 360,000 active; HEK-293 ATXN2-luciferase reporter, luminescence, 24 h; Potency, µM (doses to about 57 µM), without a hit: top-dose activity change, negative = inhibition, usual class: inhibitors; also: % is scaled to controls: 0 for no effect and ±100 for the full control effect; nearly all actives have a fitted effect of over 55% in size
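qHTS (up to 57 uM final) was run with 24 h compound exposure of reporter cells at 37 °C. Each well was multiplexed: SteadyGlo luminescence measured ATXN2-luciferase expression after a fluorogenic Gly-Phe-AFC viability readout (25 uM final).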
DT40 TDP1 no CPT – qHTS for Inhibitors of human tyrosyl-DNA phosphodiesterase 1 (TDP1): qHTS in cells in absence of CPT; DT40 Tdp1-/- hTDP1 cells, no CPT, ATP luminescence, 48 h; Potency, µM (titrated, usually from 46.2 µM), without a hit: at the top dose activity change, negative = growth inhibition, hits mostly inhibitors; 15% of 420,000 active; AID 686978, 2013; also: % is scaled to controls: 0 for no effect and ±100 for the full control effect; nearly all actives have a fitted effect of over 55% in size
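No-CPT arm: Tdp1-/-;hTDP1 DT40 cells (400/well) plus compounds, incubated ≥48 hr at 37 °C. Readout CellTiter-Glo luminescence.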
* hit, by the source's call; i = inactive; ? = inconclusive; / = not tested or not shown; ! = not confirmed by another sample; [ ] = remark or other dose. Shown are actives, neighbours in structure and some others; about 17% of the full set was active somewhere. Calls follow the shape of the dose curve; as a rule, active = well fitted curve in the direction sought with a large enough effect; inconclusive = small, poorly fitted or top-dose-only effect, or another doubt; inactive = no such curve, though single readings can be large; an effect the other way counts as inactive or inconclusive. Potency is read from the fitted curve at half-maximal effect.

SMILES | S2 tox | HepG2 tox | TGFb SMAD3 inh | TDP1 cell CPT | ATXN2 expr inh | DT40 TDP1 no CPT
CCCCn1c(N)c(N(CCOC)C(=O)c2ccc(-c3ccc([N+](=O)[O-])cc3)o2)c(=O)[nH]c1=O | i | -15% | 16% | 4% | 22% | 7%
COc1cc(Cl)c(C)cc1NC(=O)c1ccccc1NC(=O)CN1CCN(c2ccccn2)CC1 | i | -6% | 19% | 18µM* | / | 26µM*
COc1ccccc1/C=C/C=N/n1c(C)nnc1C | ? | 0.89µM* | -5% | 3% | 33% | -10%
COc1ccc(C(=O)NCCN2C(=O)S/C(=C\c3cccnc3)C2=O)c(OC)c1OC | ? | -5% | 10% | ? | 3% | ?
Cc1ccc(SCc2cc(=O)[nH]c(/N=C(\N)Nc3ccccc3Sc3ccccc3)n2)cc1 | i | -50% | -1% | ? | -8% | 29µM*
COc1cc2cc(C(c3nnnn3C3CCCC3)N(C)C3CCCCC3)c(=O)[nH]c2cc1OC (stereo not given) | i | -14% | -36% | 16µM* | -1% | 25µM*
CC(=O)c1cccc(NC(=O)C2CCN(S(=O)(=O)c3ccc(C)cc3)CC2)c1 | i | -5% | -24% | 2% | -6% | -29%
COc1ccc(N2CCN(c3oc(/C=C/c4cccc(OC)c4)nc3C#N)CC2)cc1 | / | 6% | 1% | -2% | / | 10%
O=[N+]([O-])c1c(Nc2ccccc2O)cc(N2CCOCC2)c2nonc12 | ? | -18% | ? | 16µM* | / | 15µM*
Cc1oc(C(C)(C)C)cc1C(N)=O | i | 2% | 24% | 19% | -7% | -14%
COc1ccc2c(c1OC)C(=O)N(c1cccc(/C=C/C(=O)O)c1)C2 | i | -32% | 0% | ? | -33% | 4%
CC1(C(=O)Nc2cccc(C#N)c2)CCN1C(=O)C/C=C/c1ccccc1 (stereo not given) | i | 0% | -28% | ? | 0% | ?
CCN(Cc1ccccc1)S(=O)(=O)c1ccc(OC)cc1 | ? | -51% | ? | ? | -4% | 16µM*
Cc1cccc(Cn2c(=O)n(CCc3ccccc3)c(=O)c3c(C)c(C)sc32)c1 | i | 0% | 22% | 21µM* | 2% | ?
N=c1n(Cc2ccc(Cl)cc2)c2ccccc2n1CC(O)COc1ccccc1 (stereo not given) | / | -167% | ? | ? | ? | 8.2µM*
COc1ccccc1N/C(N)=N/c1nc(CSc2ccc(C)cc2)cc(=O)[nH]1 | i | -3% | -8% | 18µM* | 2% | 7.3µM*
CCCn1c(N)c(C(=O)CN(C)CC(=O)Nc2c(Cl)cccc2Cl)c(=O)[nH]c1=O | i | -3% | -8% | 16µM* | -7% | 23µM*
O=C(NNC(=S)NC(=O)C12CC3CC(CC(C3)C1)C2)c1ccncc1 | i | -18% | -6% | ? | -18% | ?
CCCn1c2ccccc2c2cnn(CC(=O)NCc3cc(OC)ccc3OC)c(=O)c21 | i | 3% | 0% | 18µM* | -3% | ?
Cc1ccc(SCc2[nH]nc3c2C(C(C)C)C(C#N)=C(N)O3)cc1 (stereo not given) | i | -41% | -10% | ? | -1% | ?
COc1ccc(NC(=O)c2sc3nc4c(cc3c2N)CN(Cc2ccccc2)CC4)cc1 | i | 0% | 1% | 3% | 15% | 2%
COC(=O)c1c(-c2ccc(Cl)cc2)noc1N1CCN(c2cccc(OC)c2)CC1 | i | 0% | -10% | 16µM* | 1% | 5.8µM*
COc1cc2c(NC3CCN(C)CC3)nc(N3CCCN(C)CC3)nc2cc1OCc1ccccc1 | / | / | / | 2.8µM* | / | 2.8µM*
CC(=O)Nc1cc(-c2ccncc2)cn2c(-c3ccccc3)cnc12 | i | -23% | 0% | 18µM* | 10% | 16µM*
CC(=O)Nc1ccc(S(=O)(=O)Nc2ccc3c(c2)OCCO3)cc1 | i | -21% | -8% | ? | 4% | 7.3µM*
SMILES | S2 tox | HepG2 tox | TGFb SMAD3 inh | TDP1 cell CPT | ATXN2 expr inh | DT40 TDP1 no CPT
Cc1ccc2c(c1)sc1nncn12 | i | -7% | 0% | 5% | / | 5%
CCc1cc(=O)oc2c3c(cc(OCC(=O)NCc4ccncc4)c12)OC(C)(C)CC3 | i | -27% | -5% | 16µM* | -8% | 21µM*
O=S(=O)(Nc1ccc(OC(F)(F)F)cc1)c1ccc(N2CCCCS2(=O)=O)cc1 | i | -3% | ? | 21µM* | -27% | 21µM*
COc1ccc(NC(=O)c2sc3nc(N4CCOCC4)c4c(c3c2N)CCCC4)c(OC)c1 | i | 2% | -1% | -4% | 1% | -6%
CCCN(Cc1nnc(-c2ccccc2Cl)o1)C(=O)c1cc([N+](=O)[O-])cc([N+](=O)[O-])c1 | i | -13% | -7% | 6.5µM* | -12% | 6.5µM*
COc1ccc2c3c(n(C(=O)OC(C)(C)C)c2c1)C1CC=C(COC(C)=O)CN1CC3 (stereo not given) | / | / | / | 16µM* | / | 16µM*
Cc1ccc(CN(C)C(=O)c2cccc(S(=O)(=O)N3CCN(Cc4ccccc4)CC3)c2)o1 | i | -40% | -16% | ? | -17% | ?
Cc1cccc(OCC(O)Cn2c(=N)n(CCN3CCCCC3)c3ccccc32)c1 (stereo not given) | / | 11µM*! | ? | 12µM* | ? | 13µM*
COc1ccccc1NC(=O)C1=C(C)Nc2c(C(=O)Nc3ccc(F)cc3)cnn2C1c1ccc(Cl)cc1 (stereo not given) | / | -8% | -11% | 13µM* | / | ?
CCc1nnc(SCc2ccc(OC)cc2)c2cc3sc(C)cc3n12 | / | -6% | -13% | -12% | / | -16%
COc1ccc(NC(=O)C2CCC(CNS(=O)(=O)c3ccc4c(c3)C(C)(C)C(=O)N4C)CC2)cc1 (stereo not given) | / | 2% | 39% | -7% | / | 1%
Cc1cccc(CN2CCN(C(=O)CCl)CC2)c1 | / | -41% | ? | 15µM* | ? | 16µM*
